Bioassay records from PubChem.
This is one part of a sample in which hits are shown more often than they occur.
RECQ1 helicase – RECQ1 (human) helicase inhibition; P46063; RECQ1 DNA unwinding, red fluorescence kinetic read; Potency, µM (titrated, usually from 57.3 µM), for the others: at the top dose activity, negative = inhibition, actives largely listed as inhibitors; hit rate 0.54% among 240,000;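 further: plate controls were vehicle for no effect and no enzyme for full effect; nearly all actives have a fitted effect of over 30% in size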
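50 nM RECQ1T1 preincubated 15 min with compound in Tris pH 8.0 buffer with MgCl2, DTT, Tween-20 and 2.5 ug/ml poly(dI-dC); started with 200 nM TAMRA/BHQ-2 forked duplex and 2 mM ATP. Unwinding read as fluorescence (525/598 nm), two reads 2 h apart.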
GoLoco inh red – inhibitors of human Gai1-RGS12 GoLoco interaction (red fluorophore) | Gai1:RGS12 GoLoco peptide FP, rhodamine, 10 min | Potency, µM (series often up to 61.6 µM), for the others: at the highest dose activity, negative = inhibition, most hits filed as inhibitors | hit rate 0.44% among 230,000 | AID 880; active means well fitted inhibition curve with a large enough effect, not every such curve was filed as active; inactive means no such curve, though single readings can be large or run the other way; further: nearly all actives have a fitted effect of over 30% in size
APE1 inh – blocks human APE1 abasic DNA cleavage; P27695; recombinant APE1, TAMRA/BHQ-2 abasic DNA cleavage fluorescence; Potency, µM (titrated, usually from 65.8 µM), inactives show at the top dose activity change, negative = inhibition, usual class: inhibitors; hit rate 0.35% among 350,000;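 further: plate controls were vehicle for no effect and reference inhibitor for full effect; nearly all actives have a fitted effect of over 55% in size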
Target sequence (P27695 whole entry, looked up): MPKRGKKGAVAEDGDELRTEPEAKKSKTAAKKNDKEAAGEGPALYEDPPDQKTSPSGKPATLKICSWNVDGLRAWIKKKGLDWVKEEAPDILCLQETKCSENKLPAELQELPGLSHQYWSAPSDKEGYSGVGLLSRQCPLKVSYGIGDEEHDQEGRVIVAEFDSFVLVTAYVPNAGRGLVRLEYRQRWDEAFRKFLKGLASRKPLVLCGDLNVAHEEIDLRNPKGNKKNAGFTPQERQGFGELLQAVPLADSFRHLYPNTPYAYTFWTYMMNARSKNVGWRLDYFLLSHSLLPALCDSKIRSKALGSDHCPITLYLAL
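APE1 at 0.75 nM final was preincubated with compound 15 min at room temperature, then 50 nM double-stranded THF abasic-site substrate (5'-TAMRA/3'-BHQ-2) was added. Fluorescence (ex 525/em 598 nm) was read kinetically; third-minus-first read gave activity.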
L3MBTL1 inh – L3MBTL1 (human) inhibition. Q9Y468. AlphaScreen L3MBTL1–H3K9me1 peptide binding. Potency, µM (highest dose often 57.1 µM), without a hit: at the highest dose activity, negative = inhibition, usual class: inhibitors. hit rate 0.66% among 230,000; further: nearly all actives have a fitted effect of over 60% in size
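Read-out is AlphaScreen signal from streptavidin donor and nickel chelate acceptor beads (10 ug/mL final each) bridging L3MBTL1 (50 nM) and biotinylated K9-monomethylated H3(1-15) peptide (75 nM), after 30 min compound exposure at room temperature.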
BLM inh – inhibitors of human Bloom syndrome helicase BLM. Potency, µM (top dose mostly 56.1 µM), inactives show top-dose activity change, negative = inhibition, hits mostly inhibitors. recombinant BLM DNA unwinding, fluorescence dequenching. hit rate 0.2% among 350,000. P54132;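 further: plate controls were vehicle for no effect and no enzyme for full effect; nearly all actives have a fitted effect of over 35% in size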
JMJD2E inh – JMJD2E (human) inhibition. B2RXH2. JMJD2E catalytic domain, FDH-coupled NADH fluorescence (FDH is formaldehyde dehydrogenase). Potency, µM (doses to about 57.1 µM), inactives show at the highest dose activity change, negative = inhibition, hits mostly inhibitors. hit rate 1.6% among 230,000. AID 2147; active means well fitted inhibition curve with a large enough effect, not every such curve was filed as active; inconclusive means small, poorly fitted or top-dose-only effect, or another doubt; inactive means no such curve, though single readings can be large or run the other way;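 further: 0% = wells with enzyme and -100% = buffer wells without enzyme; nearly all actives have a fitted effect of over 50% in size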
Target sequence (B2RXH2 1-337 limits assumed): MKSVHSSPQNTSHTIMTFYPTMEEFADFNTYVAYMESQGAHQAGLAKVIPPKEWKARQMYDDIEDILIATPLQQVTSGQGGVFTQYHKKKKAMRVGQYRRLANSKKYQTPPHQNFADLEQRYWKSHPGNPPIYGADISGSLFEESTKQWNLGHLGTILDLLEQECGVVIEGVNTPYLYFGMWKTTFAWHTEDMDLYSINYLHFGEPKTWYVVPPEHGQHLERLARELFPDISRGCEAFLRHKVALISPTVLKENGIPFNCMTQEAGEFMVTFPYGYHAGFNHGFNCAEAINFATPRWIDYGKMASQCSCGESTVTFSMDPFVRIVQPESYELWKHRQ
An asterisk follows results filed as active; i = inactive; ? = inconclusive; nt = no result shown; ! = not active in a repeat; [ ] = another dose, or the depositor's remark. Unless noted, the call rests on the fitted dose curve; in most records, active means well fitted curve in the direction sought with a large enough effect; inconclusive means small, poorly fitted or top-dose-only effect, or another doubt; inactive means no such curve, though single readings can be large; an effect the other way counts as inactive or inconclusive. Unless noted, on the % scale 0 is the no-effect control and ±100 the full control effect; potency means the concentration at half of the fitted maximal effect.

SMILES	RECQ1 helicase	GoLoco inh red	APE1 inh	L3MBTL1 inh	BLM inh	JMJD2E inh
Cc1ccc(NC(=O)COC(=O)c2nn(C)cc2Cl)cc1	nt	nt	34%	nt	-3%	nt
COC1OC(COC(=O)c2ccccc2)C(OC(=O)c2ccccc2)C1OC(=O)c1ccccc1 (stereo not drawn)	nt	nt	-2%	nt	-7%	nt
CN(C)CCN(Cc1ccccc1)c1ccccn1	12%	6%	13%	5%	-2%	32µM*!
Cc1cc(C)c2c(c1)NC(C(=O)O)C1CC=CC21 (stereo not drawn)	nt	nt	-17%	5µM*	-7%	nt
Cc1cc2cc(C(=O)N3CCc4c([nH]c5ccccc45)C3c3ccccn3)ccc2o1 (stereo not drawn)	-15%	0%	-5%	nt	-13%	?
COC(=O)NC(CCc1ccccc1)C(C(=O)OC)C(=O)OC (stereo not drawn)	-14%	-4%	?	nt	-10%	-3%
O=C(c1noc2c1CCCCC2)N1CCN(c2ccc(Cl)cc2)CC1	nt	nt	nt	nt	-2%	nt
O=C(Nc1nc(-c2ccc3ccccc3c2)cs1)C1CCN(S(=O)(=O)c2cccs2)CC1	4%	9%	-2%	-9%	-1%	18µM*
O=S(=O)(c1ccccc1)n1nc(-c2ccco2)nc1NCc1ccccc1	nt	nt	nt	nt	-7%	nt
O=C1c2c(O)cc(O)cc2O[C@H](c2ccc(O)c(O)c2)C1O (stereo partly drawn)	14µM*	nt	?	nt	-5%	nt
CCn1c(C)[n+](Cc2ccccc2)c2ccc(C(=O)OC)cc21	5%	1.3µM*	6%	nt	-8%	-22%
COc1ccc(O)c(/C=N/NC(=S)Nc2cccnc2)c1	i	12%	18%	11µM*	-4%	?
O=C(C[C@@H]1C/C=C\C[C@H](NC(=O)OCC2c3ccccc3-c3ccccc32)C(=O)OC[C@@H]2CCCN2C1=O)NCCO	nt	nt	9.5µM*	15%	nt	nt
NCCC[C@@H](CC(=O)N[C@@H]1CCNC[C@H]1C(=O)N[C@H](CC(=O)N[C@@H](CCC(=O)O)CC(=O)O)Cc1ccccc1)NC(=O)C[C@H](CO)NC(=O)[C@@H]1CNCC[C@H]1N	4%	0%	-6%	nt	22µM*	?
COc1ccc(NC(=O)Cc2csc(C)n2)cc1	nt	nt	nt	nt	1%	nt
O=c1c2c([N+](=O)[O-])cc([N+](=O)[O-])cc2sn1-c1ccc(Br)cc1	0%	5µM*	-3%	-18%	-2%	3.5µM*
O=C1OC2(c3cc(Br)c(O)c(Br)c3Oc3c2cc(Br)c(O)c3Br)c2c(Cl)c(Cl)c(Cl)c(Cl)c21	5µM*	0.79µM*	4.5µM*	nt	nt	nt
NNC(=O)c1oc2nc(-c3cccs3)cc(-c3ccco3)c2c1N	nt	nt	-25%	nt	2%	nt
CCn1c2ccccc2c2cc(C3C(C#N)=C(N)Oc4n[nH]c(COC)c43)ccc21 (stereo not drawn)	0%	22%	-12%	nt	-8%	10µM*
COc1cc(CC(=O)Nc2ccc(S(=O)(=O)N(C)C)cc2)cc(OC)c1OC	-3%	7.9µM*	3%	-1%	-2%	-2%
Cc1c(Cl)cccc1Nc1ccccc1C(=O)O	-2%	28µM*!	2%	12%	0%	-4%
Cc1nc2ccn(Cc3cccnc3)c(=O)c2cc1C(=O)Nc1ccc(OC(F)(F)F)cc1	nt	nt	nt	nt	-2%	nt
O=C(N/N=C/C=C/c1ccco1)c1cnccn1	9%	-5%	3%	7.1µM*	-6%	0%
COc1cccc(/C=N/NC(=O)CNC(=O)c2cccs2)c1O	2%	2%	3%	nt	-1%	8.9µM*
CC(C)(C)[C@H]1COC(=O)[C@H](NC(=O)OCC2c3ccccc3-c3ccccc32)C/C=C\C[C@@H](CC(=O)N[C@@H](CO)Cc2ccccc2)C(=O)N1	nt	nt	24µM*	4%	nt	nt
SMILES	RECQ1 helicase	GoLoco inh red	APE1 inh	L3MBTL1 inh	BLM inh	JMJD2E inh
COc1cc(/C=N/Nc2ccc3ccccc3c2)ccc1OC(=O)c1ccco1	-2%	12%	-4%	-1%	-3%	20µM*
CCOc1ccc(/C=C2\SC(=S)NC2=O)cc1OC	-4%	13%	5%	-13%	3%	-14%
COc1cccc(/C=N/NC(=O)N/N=C/c2cccc(OC)c2O)c1O	nt	nt	?	-4%[2.29 µM]	-8%	nt
Cc1cc(C)c(NC(=O)CSc2nnc(-c3ccccn3)n2N)c(Cl)c1	-1%	0%	2%	28µM*	-3%	6%
COc1ccc(OC)c(NC(=O)CSc2nc(=O)n(CCN(C)C)c3c2CCC3)c1	nt	nt	nt	nt	5%	nt
O=C1CCC(=O)N(O)CCCCCNC(=O)CCC(=O)N(O)CCCCNC(=O)CCC(=O)N(O)CCCCCN1	1%	1%	5%	nt	-1%	4.5µM*
CC(/C=N/n1c(-c2ccc(Cl)cc2)n[nH]c1=S)=C\c1ccco1	-2%	nt	12%	-15%	-15%	-4%
O=C(/C=C\c1ccc(-c2cccc([N+](=O)[O-])c2)o1)N1CCOCC1	i	-8%	8%	-14%	-1%	16µM*
Cc1cccc(C)c1-n1c(SCC(=O)Nc2ccc(C(=O)O)cc2)nnc1-c1ccc([S+](=O)([O-])N2CCCC2)cc1	nt	nt	24%	nt	nt	nt
CC(=O)N1CCOc2cc(S(=O)(=O)N(C)Cc3ccccc3)c(Cl)cc21	nt	nt	nt	nt	0%	nt
O=C1COc2cc(S(=O)(=O)NCc3ccco3)c(Cl)cc2N1	nt	nt	-20%	32µM*	-12%	nt
Cc1cc(=O)oc2c(CN3CCCC3)c(O)c(Cl)cc12	nt	nt	62%	nt	-4%	nt
O=C(O)c1cccc(N2C(=O)c3ccc(C(=O)c4cccc([N+](=O)[O-])c4)cc3C2=O)c1	-3%	-3%	19%	nt	1%	-7%
CCO[C@H](c1cc(OC)cc([N+](=O)[O-])c1OC)[C@H](C)/C=C\CC(=O)OC	8%[11.5 µM]	nt	42%[12.4 µM]	nt	3%[12.4 µM]	nt
Cc1ccc(C(=O)Nc2nnc(CC(=O)N/N=C/c3ccc(O)c(O)c3)s2)cc1	nt	nt	1.9µM*	nt	13µM*	nt
COc1ccc(-n2c(=O)c(CCc3ccccc3)nc3cnc(N4CCNCC4)nc32)cc1	-9%	71%	7%	nt	0%	nt
Cc1nc2oc3ccccc3c(=O)c2cc1C(=O)O	nt	nt	20%	nt	-1%	nt
O=C1C(Nc2ccccc2)=C/C(=N/S(=O)(=O)c2cccs2)c2ccccc21	-10%	19%	?	6.3µM*	-27%	?
COc1ccc2oc(C(=O)Nc3nc(-c4ccccn4)cs3)c(C)c2c1	nt	nt	7%	25µM*	nt	nt
COc1ccc(-c2cc([C@H](O)C3CCCCN3)c3ccccc3n2)cc1 (stereo partly drawn)	nt	7%[14.2 µM]	nt	nt	nt	nt
CC1(C)Cc2ccccc2C(NNC(=O)c2ccccn2)=N1	i	-4%	10%	nt	-9%	25µM*
CCN(CC)C(=O)c1ccccc1NC(=O)c1cccc(S(=O)(=O)N(CC)CC)c1	-5%	2%	-1%	4%	3%	-2%
O=C(CSc1nc(O)cc(=O)[nH]1)N1c2ccccc2Sc2ccccc21	-5%	5%	0%	-14%	-2%	-5%
Cc1cccc(NC(=O)CNC(=O)c2cccc(-n3cccc3)c2)c1C	nt	nt	1.9µM*	3.5µM*	nt	nt
